Laboratory results as given in PubChem BioAssay (NCI).
Compounds without any hit were thinned out: in the full panel of roughly 83,000, 20% have a hit.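 A percent growth of 40 corresponds to 60% growth inhibition; 0 means no net growth; -100 means all cells died. Active threshold: below 10.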 Unmarked numbers belong to inactive results. The source made the active and inactive calls.

Each compound was assayed on NCI-H322M lung (assay: NCI-60 one-dose screen, 48 h (100 = growth as untreated, 0 = no growth, -100 = all killed)). Details: 10 µM unless noted.
`COC(=O)CC12CC(NC(=O)c3csc([C@@H](C[C@H](C(C)C)N(C)C(=O)[C@@H](NC(=O)[C@H]4CCCCN4C)C(C)C)OC(C)=O)n3)(C1)C2` was tested, and the growth was 43%.
With `C#Cc1ccc2c(c1)C(c1ccccc1)=NCC(=O)N2C` the growth was 77.7%.
`COc1cccc2c1c(C(=O)C(=O)Nc1ccn[nH]1)cn2Cc1ccc(F)cc1` gave a growth of 97.8%.
`Clc1cccc(Cl)c1Cl` gave a growth of 99.5%.
For `O=c1[nH]cc(N(CCCl)CCCl)c(=O)[nH]1`, the growth was 96.6%.
With `CC(C)(N)Cc1ccccc1` the growth was 105%.

Each compound was assayed on HOP-62 NSCLC in the same assay as above. Details: 10 µM unless noted.
Compound `CC[C@H](C)[C@H](NC(=O)c1ccccn1)C(=O)N(C)[C@H](C[C@@H](OC(C)=O)c1nc(C(=O)N[C@@H](Cc2ccccc2)C[C@H](C)C(=O)OC)cs1)C(C)C` has a growth of 26.9%.
`O=[N+]([O-])c1cnc[nH]1` was tested, and the growth was 106%.
With `CC(=O)O[C@H]1CC[C@]2(C)[C@H]3CC[C@]4(C)[C@@H](OC(C)=O)CC[C@H]4[C@@H]3[C@@H](C)[C@]2(O)C1` the growth was 105%.
For `CCN(CC)CCOC(=O)C(OC(C)C)(c1ccccc1)c1ccccc1`, the growth was 94.8%.
`O=C1NC(=O)C(=Cc2cccn2CCCCCn2c3ccccc3c(=O)c3ccccc32)C(=O)N1` showed a growth of 102%.
`COc1ccc(Nc2ccc([N+](=O)[O-])cc2[N+](=O)[O-])cc1CN(CCCl)CCCl` gave a growth of 35.8%.
With `CCCC[C@H](NC(=O)[C@H]1CCCCN1C)C(=O)N(C)[C@H](C[C@@H](OC(C)=O)c1nc(C(=O)N[C@@H](Cc2ccccc2)C[C@H](C)C(=O)OCC)cs1)C(C)C` the growth was 18.1%.
`Nc1c(F)cc(-c2nc3cc(F)ccc3[se]2)cc1F` was tested, and the growth was 58.9%.
With `COC(=O)[C@H](Cc1ccccc1)NC(=O)c1csc([C@@H](C[C@H](C(C)C)N(C)C(=O)[C@@H](NC(=O)[C@H]2CCCCN2C)C2CC2)OC(C)=O)n1` the growth was -2.57% (active).
`COC(=O)[C@@H](C)C[C@H](Cc1ccccc1)NC(=O)c1nc([C@@H](C[C@H](C(C)C)N(C)C(=O)[C@@H](NC(=O)[C@H]2CC(=O)CCN2C)C(C)C)OC(C)=O)sc1C(C)C` gave a growth of 15.6%.
With `CC(C)=CCC[C@H](C(=O)O)[C@@H]1CC[C@]2(C)C3=C(CC[C@@]12C)[C@@]1(C)CC[C@H](O)C(C)(C)[C@@H]1CC3` the growth was 97.3%.
In the case of `C=CC[PH+](c1ccccc1)c1ccccc1.C=CC[PH+](c1ccccc1)c1ccccc1.[Cl][Pt][Cl]`, the growth is reported as 95.8%.
In the case of `CN1CCC(O)(c2ccc(F)cc2)C(C(=O)c2ccc(F)cc2)C1` (stereo not drawn), the growth is reported as 97.2%.
Work on `COc1ccc2c(c1)c(-c1nc(-c3c[nH]c4ncccc34)cs1)cn2CCN1CCOCC1` yielded a growth of 27.4%.
In the case of `COC(=O)[C@@H](C)C[C@H](Cc1ccccc1)NC(=O)c1csc([C@@H](C[C@H](C(C)C)N(C)C(=O)[C@@H](NC(=O)[C@H]2CCCCN2C)C(C(F)(F)F)C(F)(F)F)OC(C)=O)n1`, the growth is reported as 15.1%.
Work on `CN1CC(=O)N(O)C1(C)c1cccnc1` (stereo not drawn) yielded a growth of 95.6%.
For `COc1cc(/C=C/[N+](=O)[O-])cc(OC)c1`, the growth was 35.9%.
For `CC12CCC3C(CCC4Cc5[nH]c6ccccc6c5CC43C)C1CCC2O` (stereo not drawn), the growth was 62.8%.
`COC(=O)C12CC(NC(=O)c3csc([C@@H](C[C@H](C(C)C)N(C)C(=O)[C@@H](NC(=O)[C@H]4CCCCN4C)C(C)C)OC(C)=O)n3)(C1)C2` was tested, and the growth was 6.07% (active).
`CC1CN1CCCCN1CC1C` (stereo not drawn) was tested, and the growth was 109%.
In the case of `CC(=O)O[C@H](C[C@H](C(C)C)N(C)C(=O)[C@@H](NC(=O)[C@H]1CCCCN1C)C(C)C)c1nc(C(=O)NC2CCC(C(=O)O)CC2)cs1` (stereo partly drawn), the growth is reported as 47.1%.
`CC[C@H](C)[C@@H]([C@@H](CC(=O)N1CCC[C@H]1[C@H](OC)[C@@H](C)C(=O)N[C@H](C)[C@@H](O)c1ccccc1)OC)N(C)C(=O)[C@@H](NC(=O)[C@@H](NC)C(C)C)C(C)C` was tested, and the growth was 25.8%.
`CCNc1nc(Cl)nc(NCC)n1` gave a growth of 93%.
With `CCOP(=O)(NC[C@H]1O[C@](O)(CO)[C@@H](O)[C@@H]1O)OCC` the growth was 91%.
`CCCc1cc(O)c2c3c(c(=O)oc2c1)CN(C)CC3` gave a growth of 28.6%.
For `CCCCN1CCCC[C@@H]1C(=O)N[C@H](C(=O)N(C)[C@H](CCc1nc(C(=O)N[C@@H](Cc2ccccc2)C[C@H](C)C(=O)OC)cs1)C(C)C)[C@@H](C)CC`, the growth was 56.9%.
`O=C([O][Hg][CH2]C1COCC([CH2][Hg][O]C(=O)c2ccccc2)O1)c1ccccc1` (stereo not drawn) was tested, and the growth was 127%.
With `CN[C@]1(c2ccccc2Cl)CCCC[C@H]1NCCCN1CCN(C)CC1` the growth was 93.8%.
With `Cn1cc(-c2csc(-c3cn(CCN4CCOCC4)c4ccc(F)cc34)n2)c2cccnc21` the growth was 8.52% (active).
Compound `CC(C)CCC1(CCCl)C(=O)NC(=O)NC1=O` has a growth of 106%.
`O=C(CCCC1CCCCC1)OCC(Cl)(Cl)Cl` showed a growth of 98.7%.
For `COC(=O)CC12CC(NC(=O)c3csc([C@@H](C[C@H](C(C)C)N(C)C(=O)[C@@H](NC(=O)[C@H]4CCCCN4C)C(C)C)OC(C)=O)n3)(C1)C2`, the growth was 6.8% (active).
For `C#Cc1ccc2c(c1)C(c1ccccc1)=NCC(=O)N2C`, the growth was 49.8%.
With `COc1cccc2c1c(C(=O)C(=O)Nc1ccn[nH]1)cn2Cc1ccc(F)cc1` the growth was 103%.
For `Clc1cccc(Cl)c1Cl`, the growth was 99%.
Work on `O=c1[nH]cc(N(CCCl)CCCl)c(=O)[nH]1` yielded a growth of 103%.
In the case of `CC(C)(N)Cc1ccccc1`, the growth is reported as 118%.
